This is a sample that favours compounds with a hit; in the whole collection about 13% have one here.
USP7 inh = inhibitors of human USP7 deubiquitinase. 47,000 compounds, 0.3% hits. purified USP7, Ub-rhodamine cleavage fluorescence. AID 1645854, 2021. Ubiquitin carboxyl-terminal hydrolase 7 (Homo sapiens), Q93009. inhibition, % at 20 µM
USP8 inh = inhibitors of human USP8 deubiquitinase; Ubiquitin carboxyl-terminal hydrolase 8 (Homo sapiens), P40818; 47,000 compounds, 4.2% hits; inhibition, % at 20 µM; AID 1645853, 2021; purified USP8, Ub-rhodamine cleavage fluorescence, 30 min
USP28 block = inhibitors of human USP28 deubiquitinase; purified USP28, Ub-rhodamine cleavage fluorescence, 30 min; 47,000 compounds, 3% hits; Ubiquitin carboxyl-terminal hydrolase 28 (Homo sapiens), Q96RU2; inhibition, % at 25 µM
USP17 inh = inhibitors of human USP17 deubiquitinase | purified USP17, Ub-rhodamine cleavage fluorescence, 3 h | 47,000 compounds, 6.5% hits | AID 1645855, 2021 | inhibition, % at 50 µM
Target sequence (A8MUK1 whole entry, looked up): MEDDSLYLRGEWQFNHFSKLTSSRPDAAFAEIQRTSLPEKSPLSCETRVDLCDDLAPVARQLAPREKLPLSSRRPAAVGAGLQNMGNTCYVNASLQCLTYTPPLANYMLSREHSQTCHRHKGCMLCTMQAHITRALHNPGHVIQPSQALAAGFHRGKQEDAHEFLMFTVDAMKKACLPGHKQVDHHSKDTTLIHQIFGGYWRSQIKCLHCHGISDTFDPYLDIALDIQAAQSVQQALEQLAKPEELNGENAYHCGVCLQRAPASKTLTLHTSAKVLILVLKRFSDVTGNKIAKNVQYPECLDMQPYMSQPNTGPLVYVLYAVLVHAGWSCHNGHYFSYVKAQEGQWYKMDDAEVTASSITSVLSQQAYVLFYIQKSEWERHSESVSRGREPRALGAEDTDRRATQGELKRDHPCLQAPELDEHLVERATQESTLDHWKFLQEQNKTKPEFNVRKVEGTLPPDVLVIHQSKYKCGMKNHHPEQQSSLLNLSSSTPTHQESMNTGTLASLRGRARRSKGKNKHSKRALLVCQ
USP10 block = inhibitors of human USP10 deubiquitinase. 47,000 compounds, 1.1% hits. purified USP10, Ub-rhodamine fluorescence, 60 min. Ubiquitin carboxyl-terminal hydrolase 10 (Homo sapiens), Q14694. inhibition, % at 20 µM
USP30 inh = inhibitors of human USP30 deubiquitinase; purified USP30, Ub-rhodamine cleavage fluorescence; 47,000 compounds, 5.3% hits; inhibition, % at 25 µM; Ubiquitin carboxyl-terminal hydrolase 30 (Homo sapiens), Q70CQ3
Large screens that a line does not name were inactive. Cut-off read from the data, not from the text of the source: active = inhibition above about 30%; inactive = the rest.

CC(=O)Nc1cccc(-c2cnc3sc(NC4CCCCC4)nn23)c1	USP8 inh 47
O=C(Nc1ccc2c(c1)OCCO2)Nc1ccc2nc3n(c(=O)c2c1)CCCC3	USP28 block 68, USP17 inh 32
C/C=C/C=C/CCc1c(O)cc(CC=C(C)C)c(O)c1C=O	USP17 inh 45.0
Cc1cc2c3c([nH]c2cc1S(=O)(=O)N(C)C1CCCCC1)CCCC3=O	USP17 inh 49
O=c1ccc(S(=O)(=O)N2CCCCC2)cn1Cc1ccccc1F	none
Cc1cccc(NC(=O)Cn2c(N3CCCCC3)nc(C)cc2=O)c1	none
Cn1cc(NC(=O)Nc2cccc3ccccc23)c2ccccc21	USP8 inh 89, USP17 inh 63
CC1CCCCN1c1nc(F)c2c(c1F)S(=O)(=O)CCN2Cc1cccnc1 (centres undefined)	USP8 inh 69.8, USP17 inh 35.4
Cc1ccc(F)cc1S(=O)(=O)NCc1ccc(N2CCN(C)CC2)cc1	USP30 inh 36
O=C(Nc1cccc2ccccc12)C1CCN(c2ccc(-c3ccc(F)cc3)nn2)CC1	USP17 inh 44 (no result: USP7 inh, USP28 block, USP30 inh)
O=C(CSc1nnc(C2CC2)n1Cc1ccccc1)Nc1ccccc1F	none
Cc1ccc(Cn2cc(-c3noc(-c4ccco4)n3)nn2)cc1	none
Cc1ccc(C2CC(=O)C3=C(C2)Nc2ccccc2N(C(=O)c2ccccc2)C3c2ccccc2)cc1 (centres undefined)	USP8 inh 30, USP30 inh 43
Cc1ccc2nc(-c3ccccc3O)c(Nc3ccc(Cl)cc3)n2c1	USP8 inh 76.1
Cc1nnc(NCc2cccnc2)c2c1nnn2Cc1ccccc1Cl	USP30 inh 60
COc1cccc(C(=O)Nc2nonc2-c2ccc(C(C)C)cc2)c1	USP8 inh 44
CC1CCN(c2ccc3nnc(CCC(=O)NCc4ccc(CN5CCOCC5)o4)n3n2)CC1	USP28 block 31
CCOC(=O)N1CCN(S(=O)(=O)c2ccc(C(=O)Nc3ccc(S(N)(=O)=O)cc3)cc2)CC1	none
Cc1cc(-c2nnc(SCC(=O)Nc3cccc4ccccc34)n2N)n[nH]1	none
CCc1nc(SCc2nc(N)nc(Nc3ccccc3)n2)n[nH]1	USP8 inh 76.2
CCC1CCCCN1S(=O)(=O)c1ccc(C(=O)Nc2ccc(S(N)(=O)=O)cc2)cc1 (centres undefined)	USP28 block 35, USP17 inh 60, USP30 inh 76
O=C(NC1CCCC1)c1cccn1Cc1noc(-c2ccccc2)n1	USP8 inh 32.3
CCN1CCN(C(=O)c2sc(-c3ccc(F)cc3)nc2C)CC1	none
CCOc1ccccc1-c1nc(-c2cn(Cc3ccc(F)cc3)nn2)no1	USP17 inh 63.7, USP30 inh 58.2
Cc1cccc(OCC(=O)Nc2onc3c2CCCC3)c1	none
Cc1nn(CC(=O)NCc2ccccc2F)c2ccccc12	USP17 inh 51
Cc1nc(-n2[nH]c(C)c(CC(=O)N3CCCC3)c2=O)sc1C	none
O=C(NCc1ccco1)c1ccc2c(=O)n(Cc3ccco3)c(=O)[nH]c2c1	USP17 inh 40.2
COc1ccccc1CC(=O)N1CCC(Cc2ccccc2)CC1	USP30 inh 36
COc1cccc(CNc2cc(-n3nc(C)cc3C)ncn2)c1	none
CCS(=O)(=O)N1CCC2(CC1)CN(Cc1ccccn1)C(=O)CO2	none
O=c1[nH]c2c(cc1CNCCc1ccccc1)c(-c1ccc(F)cc1)nn2-c1ccccc1	USP8 inh 66 (no result: USP17 inh)
O=C(C1CCCN(S(=O)(=O)Cc2ccccc2)C1)N1CCC(Cc2ccccc2)CC1 (centres undefined)	USP30 inh 30.5
CCC(CO)Nc1ncnc2c1oc1nc(CC(C)C)c3c(c12)CCC3 (centres undefined)	none
COC(=O)c1ccc(C)c(NC(=O)c2nn(Cc3ccccc3)c(=O)c3ccccc23)c1	none
O=C(NCCn1ccc2ccccc21)c1cc2ccccc2oc1=O	USP17 inh 68.4
CCc1nc(SCCO)c2oc3ccccc3c2n1	none
Cc1noc(C)c1COc1cccc(C(=O)Nc2ccccc2)c1	none
CC(=O)Nc1ccc(S(=O)(=O)N2CC[C@@H]3CN(C(=O)c4ccccc4)[C@@H]3C2)cc1	none
CC(C)(C)c1nc(SCc2nc(N)nc(Nc3ccccc3)n2)n[nH]1	none
COc1ccc([C@H]2C[C@@H](O)[C@@H](O)[C@@H]2NC(=O)c2cc(C)on2)cc1	USP30 inh 35
CCS(=O)(=O)N1Cc2ccccc2CC1C(=O)NCc1ccc2c(c1)OCO2 (centres undefined)	USP8 inh 39
Cc1nc2ccccn2c1C1(O)C(=O)Nc2c(Cl)cc(Cl)cc21 (centres undefined)	USP8 inh 87.6, USP17 inh 52.1
Cc1ccc(NC(=O)Cn2cc(-c3nc(C4CC4)no3)ccc2=O)cc1	USP30 inh 36
COc1cc(Nc2nc3ccccc3n3c(C)nnc23)cc(OC)c1	none
Cc1cccc(CN2C[C@@H]3[C@@H](C(=O)NCC(C)C)CCS(=O)(=O)[C@@H]3C2)c1	none
Cc1c(C(=O)NCCCn2ccnc2)oc2c1/C(=N\O)CC(C)(C)C2	none
COc1ccc2c(c1)CCc1c-2n[nH]c1-c1nc(-c2ccccn2)no1	USP17 inh 32.9
O=S(=O)(Nc1ccccc1Cl)c1ccc(N2CCCCS2(=O)=O)cc1	none
Cc1ccc(-c2nnn(CC(=O)N(c3ccccc3C)C(C(=O)NC3CCCC3)c3ccc(O)cc3)n2)cc1 (centres undefined)	none
FC(F)(F)c1cc(-c2ccncc2)nc2c(-c3ccccc3)cnn12	none
O=c1[nH]c2c(cnn2Cc2ccccc2)c(O)c1-c1nc(-c2ccccc2F)no1	none
O=C(Cn1c(=O)[nH]c2ccccc2c1=O)N1CCN(c2ccccc2F)CC1	USP30 inh 31.9
O=C(Nc1nnc(-c2ccc(F)cc2)s1)c1c(F)cccc1F	USP17 inh 41
C=C1CCC[C@]2(C)C[C@H]3OC(=O)C(CNCCc4ccc(F)cc4)[C@H]3CC12 (some centres undefined)	none
CCc1cc(C2CCCN2C(=O)C23CC4CC(CC(C4)C2)C3)on1 (centres undefined)	none
O=C(c1nnc(-c2cc(S(=O)(=O)N3CCCCCC3)c[nH]2)o1)N1CCCC1	none
Cc1c(Cl)cccc1NS(=O)(=O)c1ccc(NC(=O)Nc2ccccc2)cc1	USP17 inh 39, USP30 inh 34
